Shown are actives, neighbours in structure and some others; about 19% of the full set was active somewhere.
IL-1B inflam inh – inflammasome signaling inhibition, IL-1 beta readout | THP-1 LPS/ATP IL-1B secretion, AlphaLISA, 16 h; stronger effect = lower value | activity change, % at 57.5 µM | actives 4.7% (n = 360,000) | AID 743279; in the data active = activity change below about -50%; inconclusive = mostly about -30% to -49%
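Secreted IL-1B measured by AlphaLISA bead assay after 16 h compound exposure of THP-1 cells; compounds (final up to 57.5 uM) added 1 h before LPS (250 ng/mL) and ATP (1.25 mM) stimulation; lower signal means less secretion.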
ELG1 DNA repair – blocks ELG1-dependent DNA repair in HEK293T cells. HEK293T ELG1-luciferase reporter, luminescence, 16 h; DNA damage induced by 5-fluorouridine. Potency, µM (doses to about 46.1 µM), inactives show at the top dose activity change, negative = inhibition, actives largely listed as inhibitors. actives 2.3% (n = 330,000); note: potency is the fitted concentration of half-maximal effect; nearly all actives have a fitted effect of over 55% in size
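In this reporter screen, reduction of luminescence relative to DMSO vehicle indicated activity. Compounds and 5-fluorouridine were added together to 2,000 cells per well, incubated for 16 hr at 37 °C, then developed with ONE-Glo.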
Giardia killer – Giardia lamblia killing; activity change, % at 7.66 µM, hits read low; actives 0.15% (n = 340,000); Giardia lamblia trophozoite viability; in the data active = activity change below about -80%; inconclusive = between about -30% and that limit;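 note: parasites exposed to compound for two days anaerobically before the ATP read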
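Killing of trophozoites was scored by loss of ATP luminescence after a 48 hrs anaerobic exposure to compounds at 37 deg C, using 100 cells per well.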
DT40 TDP1 CPT – growth inhibition of DT40 Tdp1-/-;hTDP1 cells with camptothecin (screen for TDP1 inhibitors) | chicken DT40 Tdp1-/-;hTDP1 cells + 20 nM CPT, ATP luminescence, 48 h | Potency, µM (titrated, usually from 46.2 µM), for the others: at the top dose activity change, negative = growth inhibition, most hits filed as inhibitors | actives 12% (n = 420,000) | AID 686979; note: potency is the fitted concentration of half-maximal effect; nearly all actives have a fitted effect of over 55% in size
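Chicken DT40 Tdp1-/- cells stably complemented with human TDP1 were seeded at 400 cells/well in medium containing 20 nM camptothecin, exposed to pin-transferred compounds, and grown at 37 °C for at least 48 hr. Viability was read as ATP luminescence.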
DT40 TDP1 no CPT – qHTS for Inhibitors of human tyrosyl-DNA phosphodiesterase 1 (TDP1): qHTS in cells in absence of CPT; Potency, µM (highest dose often 46.2 µM), without a hit: top-dose activity change, negative = growth inhibition, usual class: inhibitors; DT40 Tdp1-/- hTDP1 cells, no CPT, ATP luminescence, 48 h; actives 15% (n = 420,000); note: potency is the fitted concentration of half-maximal effect; nearly all actives have a fitted effect of over 55% in size
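DT40 Tdp1-/-;hTDP1 cells, no CPT (DMSO vehicle only), 400 cells/well; compounds pin-transferred; ≥48 hr, 37 °C; CellTiter-Glo 30 min RT dark, luminescence read.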
TDP1 inh – inhibitors of human tyrosyl-DNA phosphodiesterase TDP1; Q9NUW8; recombinant TDP1, AlphaScreen DNA substrate cleavage; Potency, µM (top dose mostly 130 µM), inactives show top-dose activity change, negative = inhibition, hits mostly inhibitors; actives 0.28% (n = 350,000); note: potency is the fitted concentration of half-maximal effect; nearly all actives have a fitted effect of over 40% in size
Target sequence (Q9NUW8 whole entry, looked up): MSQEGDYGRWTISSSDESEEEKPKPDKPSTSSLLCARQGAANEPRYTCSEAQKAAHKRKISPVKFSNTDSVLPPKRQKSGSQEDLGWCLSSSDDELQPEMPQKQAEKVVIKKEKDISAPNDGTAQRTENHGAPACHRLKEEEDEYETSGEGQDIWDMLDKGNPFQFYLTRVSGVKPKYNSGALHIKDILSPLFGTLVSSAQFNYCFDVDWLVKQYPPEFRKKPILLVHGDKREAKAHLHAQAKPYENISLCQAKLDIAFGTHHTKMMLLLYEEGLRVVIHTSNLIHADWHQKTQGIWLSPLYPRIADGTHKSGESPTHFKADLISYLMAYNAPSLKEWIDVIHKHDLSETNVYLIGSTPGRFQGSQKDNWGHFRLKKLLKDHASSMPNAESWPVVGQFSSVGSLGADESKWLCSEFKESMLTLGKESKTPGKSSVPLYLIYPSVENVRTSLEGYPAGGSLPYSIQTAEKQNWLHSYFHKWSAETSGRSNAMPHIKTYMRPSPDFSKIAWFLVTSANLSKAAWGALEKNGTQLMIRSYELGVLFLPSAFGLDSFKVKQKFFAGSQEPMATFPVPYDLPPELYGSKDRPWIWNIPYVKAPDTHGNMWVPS
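AlphaScreen read-out: signal falls as enzyme removes the 3' tyrosine-FITC from a 5'-biotinylated DNA oligo (15 nM, 5 min, RT). Enzyme was E. coli-made recombinant Tdp1 at 1 nM, exposed to compound for 15 min beforehand; beads 10 ug/ml, 10 min.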
ELG1 FLuc counter – luciferase inhibition in cell-free luciferin readout for ELG1 hits. shares compounds with ELG1 DNA repair. cell-free firefly luciferase luminescence counter-screen, ViewLux. Potency, µM (top dose mostly 46.1 µM), for inactives: at the top dose activity change, negative = inhibition, actives largely listed as inhibitors. actives 3% (n = 350). AID 624247; note: potency is the fitted concentration of half-maximal effect
ELG1 unstim viab – unstimulated viability counter-screen for ELG1 repair hits; Potency, µM (highest dose often 45.9 µM), for the others: top-dose activity change, negative = loss of viability, most hits filed as cytotoxic; shares compounds with ELG1 DNA repair; cell viability counter-screen, unstimulated, luminescence; actives 8% (n = 900);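 note: potency is the fitted concentration of half-maximal effect; compound exposure lasted 16 hours before reading; nearly all actives have a fitted effect of over 55% in size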
FLuc biochem – inhibits purified firefly luciferase, counter-screen for ELG1 hits; purified firefly luciferase, luminescence counter-screen; Potency, µM (doses to about 57.5 µM), for inactives: at the top dose activity, negative = inhibition, most hits filed as inhibitors; actives 10% (n = 350); shares compounds with ELG1 DNA repair; note: potency is the fitted concentration of half-maximal effect
Active calls of the source: *; ? = inconclusive; . = no result given. Unless noted, calls come from the whole dose curve; as a rule, active = well fitted curve in the direction sought with a large enough effect; inconclusive = small, poorly fitted or top-dose-only effect, or another doubt; inactive = no such curve, though single readings can be large; an effect the other way counts as inactive or inconclusive. % is set by controls: 0 for no effect and ±100 for the full control effect.

SMILES	IL-1B inflam inh	ELG1 DNA repair	Giardia killer	DT40 TDP1 CPT	DT40 TDP1 no CPT	TDP1 inh	others
O=C(CSCC(=O)c1ccc([N+](=O)[O-])cc1)c1ccc([N+](=O)[O-])cc1	9	.	.	21µM*	?	.
COC(=O)c1[nH]c2ccc(F)cc2c1NS(=O)(=O)c1ccc(OC)cc1	41	?	-6	3.3µM*	3.3µM*	5%
CCn1c(=O)n(-c2ccc(Cl)cc2)c(=O)c2c3c(sc21)COC(C)(C)C3	5	-21%	-4	-12%	-30%	3%
COc1ccc(CNC(=O)c2cnn(-c3ccccc3)c2-n2cccc2)cc1OC	.	.	.	?	18µM*	3%
CN(C)c1ccc(/C=C/c2ccc3ccccc3[n+]2[O-])cc1	.	.	.	20µM*	13µM*	.	ELG1 FLuc counter=-63%;ELG1 unstim viab=13µM*;FLuc biochem=0.092µM*
COc1ccc(Br)cc1C(=O)Nc1ccccc1N1CCCC1	-2	.	-1	?	?	.
Cc1coc2c1c(C)cc1oc(=O)c(CC(=O)NCc3ccc(Cl)cc3)c(C)c12	.	.	.	2%	?	-2%
Cc1c(NC(=O)COC(=O)c2ccc(F)c(S(=O)(=O)N3CCOCC3)c2)c(=O)n(-c2ccccc2)n1C	-9	-3%	1	-8%	-2%	5%
Cn1cccc1C(=O)OCC(=O)Nc1ccc2c(c1)OCCO2	-11	?	0	1%	-28%	-7%	ELG1 FLuc counter=3%;ELG1 unstim viab=?;FLuc biochem=2.1µM*
COc1cc(OC)cc(C(=O)N[C@H](C(=O)NC23CC4CC(CC(C4)C2)C3)C(C)C)c1	33	-6%	-28	29µM*	?	8%
